From PubChem BioAssay

experiment: stimulators of nuclear beta-catenin in C2C12, primary screen, imaging, WNT3A-conditioned medium, mouse C2C12, NPC library (AID 1117326); settings: stimulation, at 2 µM, stronger effect = higher value; further: reference of the scale not given here

SMILES	nuclear beta-catenin stimulation [%]
CCN(CC)C(=O)C1CN2CCc3cc(OC)c(OC)cc3C2CC1OC(C)=O (stereo unspecified)	1.3
CCOC(=O)Cn1cccc1-c1nc(-c2ccc(OC)cc2)c(-c2ccc(OC)cc2)s1	-1.4
N#C/C(=C1/SC[C@@H](c2ccc(Cl)cc2Cl)S1)n1ccnc1	2.8
NC(=O)COCCN1CCN(C(c2ccccc2)c2ccc(Cl)cc2)CC1 (stereo unspecified)	1.4
O=C(CCCN1CCN(c2ccc(F)cc2)CC1)NC1c2ccccc2CSc2ccccc21 (stereo unspecified)	1.3
Cc1ccc(C(=O)C(=O)O)cc1C	1.8
CN1[C@@H]2CC[C@H]1CC(NC(=O)n1c(=O)[nH]c3ccccc31)C2 (stereo partly specified)	1
CCOc1cc(OCC)c(C(=O)CCC(=O)O)cc1OCC	0.2
Cc1cc(NS(=O)(=O)c2ccc(N)cc2)nc(C)n1	0.7
c1ccc2c(c1)CCc1ccccc1N2	2.8
CCOC(=O)C(=O)CCc1ccccc1	2
O=C(O)Cc1ccc2c(c1)C(=O)c1ccccc1CO2	0.6
CN[C@H](CC(C)C)C(=O)N[C@H]1C(=O)N[C@@H](CC(N)=O)C(=O)N[C@H]2C(=O)N[C@H]3C(=O)N[C@H](C(=O)N[C@H](C(=O)O)c4cc(O)cc(O)c4-c4cc3ccc4O)[C@H](O)c3ccc(c(Cl)c3)Oc3cc2cc(c3O[C@@H]2OC(CO)[C@@H](O)[C@H](O)[C@@H]2O[C@H]2C[C@](C)(N)[C@H](O)[C@H](C)O2)Oc2ccc(cc2Cl)[C@H]1O (stereo partly specified)	2.4
Oc1cccc(-c2c3nc(c(-c4cccc(O)c4)c4ccc([nH]4)c(-c4cccc(O)c4)c4nc(c(-c5cccc(O)c5)c5ccc2[nH]5)CC4)C=C3)c1	-1.7
CCC(CN)=C(c1ccccc1)c1ccccc1	0.1
CC(C)=CCC/C(C)=C/CC/C(C)=C/C(=O)OCC(=O)[C@@]1(O)CC[C@H]2[C@@H]3CCC4=CC(=O)C=C[C@]4(C)[C@H]3[C@@H](O)C[C@@]21C	0
NNc1nnc(NN)c2ccccc12	1.4
COc1cccc(CCc2ccccc2OCC(CN(C)C)OC(=O)CCC(=O)O)c1 (stereo unspecified)	3.9
CC(C)(Oc1ccc(Cl)cc1)C(=O)OCCCOC(=O)C(C)(C)Oc1ccc(Cl)cc1	2.2
C/C=C/c1ccc(O)c(OC)c1	0.5
Cc1ccccc1C(=O)Nc1ccc(C(=O)N2CCCC(N(C)C)c3ccccc32)cc1 (stereo unspecified)	30
